Results from the supplement of paper PMC11732987, “Enantioselective OTUD7B fragment discovery through chemoproteomics screening and high-throughput optimisation” (Communications Chemistry, 2025).

Columns and labels:
Test in all cases: log2 ratio of Biotin-Ahx-Ub-VS probe labelling (fragment/DMSO); higher = less target engagement (more negative = stronger competition), active = hit call of the paper (q ≤ 0.05, log2 ratio ≤ -1)
Details in all cases: compound concentration: 200 uM; treatment time: 3 h
USP42 = target: T1, USP42 (UniProt Q9H9J4)
T1 sequence (whole entry): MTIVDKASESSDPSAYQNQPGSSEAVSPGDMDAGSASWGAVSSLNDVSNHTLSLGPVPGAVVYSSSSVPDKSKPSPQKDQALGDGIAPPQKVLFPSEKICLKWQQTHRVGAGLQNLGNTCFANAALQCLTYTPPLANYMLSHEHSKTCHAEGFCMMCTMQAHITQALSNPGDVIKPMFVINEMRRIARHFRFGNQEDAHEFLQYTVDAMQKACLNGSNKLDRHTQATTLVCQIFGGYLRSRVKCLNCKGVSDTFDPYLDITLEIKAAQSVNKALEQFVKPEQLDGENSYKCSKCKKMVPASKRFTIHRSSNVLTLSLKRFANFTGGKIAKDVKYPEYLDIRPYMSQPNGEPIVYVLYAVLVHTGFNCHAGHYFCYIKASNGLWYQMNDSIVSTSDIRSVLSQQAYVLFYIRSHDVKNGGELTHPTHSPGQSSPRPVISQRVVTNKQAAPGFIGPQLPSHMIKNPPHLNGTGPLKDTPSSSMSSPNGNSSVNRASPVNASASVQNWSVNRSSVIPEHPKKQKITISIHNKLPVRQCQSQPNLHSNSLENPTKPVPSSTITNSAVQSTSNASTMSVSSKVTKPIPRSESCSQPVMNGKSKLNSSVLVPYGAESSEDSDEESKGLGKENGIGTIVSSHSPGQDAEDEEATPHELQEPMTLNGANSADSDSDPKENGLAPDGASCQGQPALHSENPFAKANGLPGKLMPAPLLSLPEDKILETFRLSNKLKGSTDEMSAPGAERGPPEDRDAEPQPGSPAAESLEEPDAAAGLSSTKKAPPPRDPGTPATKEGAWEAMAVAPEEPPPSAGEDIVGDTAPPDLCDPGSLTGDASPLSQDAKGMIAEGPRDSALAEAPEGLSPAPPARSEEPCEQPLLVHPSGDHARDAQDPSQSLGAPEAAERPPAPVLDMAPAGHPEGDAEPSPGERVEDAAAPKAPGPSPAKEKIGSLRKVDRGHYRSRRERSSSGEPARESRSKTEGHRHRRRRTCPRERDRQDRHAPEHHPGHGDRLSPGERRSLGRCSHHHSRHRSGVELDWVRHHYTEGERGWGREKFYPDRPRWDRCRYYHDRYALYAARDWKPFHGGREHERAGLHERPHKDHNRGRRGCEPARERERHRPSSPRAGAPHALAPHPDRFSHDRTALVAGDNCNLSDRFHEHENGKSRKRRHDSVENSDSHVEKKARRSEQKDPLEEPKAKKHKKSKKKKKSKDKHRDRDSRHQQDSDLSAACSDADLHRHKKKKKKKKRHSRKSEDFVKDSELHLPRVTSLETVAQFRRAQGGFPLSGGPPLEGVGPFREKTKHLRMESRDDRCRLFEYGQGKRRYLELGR
Procedure, shortened: (§1)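 Global-median-normalised Spectronaut label-free quantities were compared by unpaired t-test, and values are average log2 ratios of fragment over vehicle. Only proteins with ≥2 unique peptides were used. HEK293T lysate (495 µg per sample) was treated in triplicate with fragment at 200 µM or vehicle for 3 h and then with Biotin-Ahx-Ub-VS at 0.5 µM final for 1 h. Labelled DUBs were then NeutrAvidin-enriched, digested with LysC and trypsin, and run by diaPASEF LC-MS/MS.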

USP46 = USP46 (UniProt P62068)
Procedure, shortened: as §1

USP47 = target: T2, USP47 (UniProt Q96K76)
T2 sequence (whole entry): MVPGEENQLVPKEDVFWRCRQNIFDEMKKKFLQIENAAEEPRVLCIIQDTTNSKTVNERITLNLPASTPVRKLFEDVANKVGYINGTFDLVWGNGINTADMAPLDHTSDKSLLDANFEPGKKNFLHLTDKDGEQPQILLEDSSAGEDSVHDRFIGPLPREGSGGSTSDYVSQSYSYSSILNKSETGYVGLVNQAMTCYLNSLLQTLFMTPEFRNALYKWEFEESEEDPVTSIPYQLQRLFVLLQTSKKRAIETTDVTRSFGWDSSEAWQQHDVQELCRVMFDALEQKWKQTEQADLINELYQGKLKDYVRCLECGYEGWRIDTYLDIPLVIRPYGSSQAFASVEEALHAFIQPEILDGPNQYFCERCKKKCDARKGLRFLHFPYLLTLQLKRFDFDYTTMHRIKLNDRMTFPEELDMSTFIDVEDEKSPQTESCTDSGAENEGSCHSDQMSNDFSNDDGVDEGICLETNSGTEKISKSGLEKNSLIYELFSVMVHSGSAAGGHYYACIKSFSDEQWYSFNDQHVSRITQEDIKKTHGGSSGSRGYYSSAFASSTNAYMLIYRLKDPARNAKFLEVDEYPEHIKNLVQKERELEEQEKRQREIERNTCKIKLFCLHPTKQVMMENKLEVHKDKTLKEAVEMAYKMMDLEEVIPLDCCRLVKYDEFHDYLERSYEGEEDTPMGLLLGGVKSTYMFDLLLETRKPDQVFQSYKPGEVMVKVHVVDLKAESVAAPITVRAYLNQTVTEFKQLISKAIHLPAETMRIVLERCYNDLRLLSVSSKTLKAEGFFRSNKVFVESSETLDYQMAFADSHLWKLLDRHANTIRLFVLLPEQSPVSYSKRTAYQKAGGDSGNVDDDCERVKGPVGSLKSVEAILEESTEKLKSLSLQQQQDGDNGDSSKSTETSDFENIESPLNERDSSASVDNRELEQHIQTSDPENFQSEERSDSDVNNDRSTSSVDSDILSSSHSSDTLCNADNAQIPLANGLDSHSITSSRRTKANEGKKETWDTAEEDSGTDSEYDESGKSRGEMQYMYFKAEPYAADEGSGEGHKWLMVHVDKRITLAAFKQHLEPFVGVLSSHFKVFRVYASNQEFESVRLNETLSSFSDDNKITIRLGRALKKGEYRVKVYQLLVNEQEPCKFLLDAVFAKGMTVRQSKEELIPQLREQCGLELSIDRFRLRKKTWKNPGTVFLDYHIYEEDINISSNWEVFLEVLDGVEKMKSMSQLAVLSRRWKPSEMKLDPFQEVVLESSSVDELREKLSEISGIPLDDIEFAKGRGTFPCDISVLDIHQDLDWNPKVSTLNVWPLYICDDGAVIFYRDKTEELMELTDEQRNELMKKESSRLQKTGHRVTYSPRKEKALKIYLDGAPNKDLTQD
Procedure, shortened: as §1

USP48 = target: T3, USP48 (UniProt Q86UV5)
T3 sequence (whole entry): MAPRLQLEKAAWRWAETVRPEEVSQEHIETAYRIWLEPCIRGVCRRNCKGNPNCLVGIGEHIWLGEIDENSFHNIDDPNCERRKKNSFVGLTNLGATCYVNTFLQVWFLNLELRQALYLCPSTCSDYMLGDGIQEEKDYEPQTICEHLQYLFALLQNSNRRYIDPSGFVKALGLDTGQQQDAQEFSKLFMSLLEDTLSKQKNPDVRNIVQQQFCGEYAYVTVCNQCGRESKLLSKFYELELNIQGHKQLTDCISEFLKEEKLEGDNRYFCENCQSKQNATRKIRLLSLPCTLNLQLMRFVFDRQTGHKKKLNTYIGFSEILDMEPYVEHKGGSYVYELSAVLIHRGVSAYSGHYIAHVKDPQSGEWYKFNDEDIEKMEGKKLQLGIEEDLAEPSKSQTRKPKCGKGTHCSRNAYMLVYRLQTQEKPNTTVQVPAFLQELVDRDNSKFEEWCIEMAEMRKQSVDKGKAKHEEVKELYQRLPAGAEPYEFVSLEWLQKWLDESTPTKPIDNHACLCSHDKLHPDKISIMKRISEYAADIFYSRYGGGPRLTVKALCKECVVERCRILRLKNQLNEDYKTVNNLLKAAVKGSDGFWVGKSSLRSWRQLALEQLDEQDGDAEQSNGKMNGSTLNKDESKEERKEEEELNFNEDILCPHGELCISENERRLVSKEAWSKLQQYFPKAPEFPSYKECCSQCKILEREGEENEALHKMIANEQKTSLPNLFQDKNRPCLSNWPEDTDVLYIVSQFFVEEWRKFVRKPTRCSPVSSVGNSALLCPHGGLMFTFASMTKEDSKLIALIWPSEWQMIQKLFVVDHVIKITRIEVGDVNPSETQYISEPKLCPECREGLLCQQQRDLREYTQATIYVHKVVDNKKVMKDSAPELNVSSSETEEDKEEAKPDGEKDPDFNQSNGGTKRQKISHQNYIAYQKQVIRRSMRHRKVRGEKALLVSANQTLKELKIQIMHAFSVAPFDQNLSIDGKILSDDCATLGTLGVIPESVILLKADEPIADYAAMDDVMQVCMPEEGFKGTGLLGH
Procedure, shortened: as §1

USP5 = target: T4, USP5 (UniProt P45974)
T4 sequence (whole entry): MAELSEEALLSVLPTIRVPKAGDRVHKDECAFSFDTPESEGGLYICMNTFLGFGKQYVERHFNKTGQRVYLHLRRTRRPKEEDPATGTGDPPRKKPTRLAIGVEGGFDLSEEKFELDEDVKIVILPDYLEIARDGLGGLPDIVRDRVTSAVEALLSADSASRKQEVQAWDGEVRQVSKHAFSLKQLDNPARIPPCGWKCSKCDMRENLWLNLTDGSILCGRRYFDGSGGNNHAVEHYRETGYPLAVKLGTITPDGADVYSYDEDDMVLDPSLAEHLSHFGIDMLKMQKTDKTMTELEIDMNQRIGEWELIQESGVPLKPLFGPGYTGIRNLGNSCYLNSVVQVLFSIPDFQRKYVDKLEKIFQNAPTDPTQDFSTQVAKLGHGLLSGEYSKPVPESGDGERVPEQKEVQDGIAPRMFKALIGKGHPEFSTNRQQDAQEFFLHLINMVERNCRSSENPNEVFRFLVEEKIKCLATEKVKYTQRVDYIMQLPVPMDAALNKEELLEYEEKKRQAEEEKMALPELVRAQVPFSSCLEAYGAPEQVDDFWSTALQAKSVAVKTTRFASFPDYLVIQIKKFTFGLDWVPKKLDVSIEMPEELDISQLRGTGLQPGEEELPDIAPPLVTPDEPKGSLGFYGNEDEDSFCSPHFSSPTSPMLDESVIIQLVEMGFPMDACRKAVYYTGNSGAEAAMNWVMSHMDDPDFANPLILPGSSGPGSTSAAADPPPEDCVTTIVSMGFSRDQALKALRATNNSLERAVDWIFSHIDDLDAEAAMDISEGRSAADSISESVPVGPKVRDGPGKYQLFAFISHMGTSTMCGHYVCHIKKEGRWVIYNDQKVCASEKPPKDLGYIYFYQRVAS
Procedure, shortened: as §1

USP54 = USP54 (UniProt Q70EL1)
Procedure, shortened: as §1

USP7 = USP7 (UniProt Q93009)
Procedure, shortened: as §1

USP8 = target: T5, USP8 (UniProt P40818)
T5 sequence (whole entry): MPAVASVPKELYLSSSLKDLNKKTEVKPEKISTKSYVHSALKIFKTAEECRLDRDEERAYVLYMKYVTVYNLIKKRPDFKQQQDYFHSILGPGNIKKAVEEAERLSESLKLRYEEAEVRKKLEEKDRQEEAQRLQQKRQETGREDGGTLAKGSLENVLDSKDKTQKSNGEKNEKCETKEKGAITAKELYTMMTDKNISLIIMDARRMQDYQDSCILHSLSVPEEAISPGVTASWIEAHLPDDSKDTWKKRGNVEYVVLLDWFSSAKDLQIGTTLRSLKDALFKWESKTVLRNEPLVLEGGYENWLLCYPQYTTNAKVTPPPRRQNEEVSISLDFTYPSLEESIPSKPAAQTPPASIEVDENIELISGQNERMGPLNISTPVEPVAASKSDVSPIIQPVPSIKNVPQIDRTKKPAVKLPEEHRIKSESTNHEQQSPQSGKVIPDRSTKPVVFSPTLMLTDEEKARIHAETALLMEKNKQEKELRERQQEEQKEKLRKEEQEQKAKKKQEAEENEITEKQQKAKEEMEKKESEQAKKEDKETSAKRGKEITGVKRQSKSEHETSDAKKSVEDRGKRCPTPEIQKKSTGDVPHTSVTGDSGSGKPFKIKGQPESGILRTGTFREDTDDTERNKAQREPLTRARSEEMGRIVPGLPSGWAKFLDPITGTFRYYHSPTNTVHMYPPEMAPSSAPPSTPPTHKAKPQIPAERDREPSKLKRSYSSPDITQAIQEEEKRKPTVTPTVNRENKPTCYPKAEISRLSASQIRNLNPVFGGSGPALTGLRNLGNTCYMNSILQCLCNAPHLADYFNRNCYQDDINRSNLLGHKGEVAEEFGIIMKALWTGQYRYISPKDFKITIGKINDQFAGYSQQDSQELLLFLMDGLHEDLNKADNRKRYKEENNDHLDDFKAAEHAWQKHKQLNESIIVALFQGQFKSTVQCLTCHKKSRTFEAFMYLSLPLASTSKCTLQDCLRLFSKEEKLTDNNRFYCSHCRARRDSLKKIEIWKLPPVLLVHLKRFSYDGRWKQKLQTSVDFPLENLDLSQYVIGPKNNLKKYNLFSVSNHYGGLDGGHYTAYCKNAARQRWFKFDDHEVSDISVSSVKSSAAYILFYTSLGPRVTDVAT
Procedure, shortened: as §1

USP9X = USP9X (UniProt Q93008)
Procedure, shortened: as §1

UniProt O00487 = target: UniProt O00487
Procedure, shortened: as §1

Measured: log2 ratio of Biotin-Ahx-Ub-VS probe labelling

Chain of USP9X (Q93008 whole entry): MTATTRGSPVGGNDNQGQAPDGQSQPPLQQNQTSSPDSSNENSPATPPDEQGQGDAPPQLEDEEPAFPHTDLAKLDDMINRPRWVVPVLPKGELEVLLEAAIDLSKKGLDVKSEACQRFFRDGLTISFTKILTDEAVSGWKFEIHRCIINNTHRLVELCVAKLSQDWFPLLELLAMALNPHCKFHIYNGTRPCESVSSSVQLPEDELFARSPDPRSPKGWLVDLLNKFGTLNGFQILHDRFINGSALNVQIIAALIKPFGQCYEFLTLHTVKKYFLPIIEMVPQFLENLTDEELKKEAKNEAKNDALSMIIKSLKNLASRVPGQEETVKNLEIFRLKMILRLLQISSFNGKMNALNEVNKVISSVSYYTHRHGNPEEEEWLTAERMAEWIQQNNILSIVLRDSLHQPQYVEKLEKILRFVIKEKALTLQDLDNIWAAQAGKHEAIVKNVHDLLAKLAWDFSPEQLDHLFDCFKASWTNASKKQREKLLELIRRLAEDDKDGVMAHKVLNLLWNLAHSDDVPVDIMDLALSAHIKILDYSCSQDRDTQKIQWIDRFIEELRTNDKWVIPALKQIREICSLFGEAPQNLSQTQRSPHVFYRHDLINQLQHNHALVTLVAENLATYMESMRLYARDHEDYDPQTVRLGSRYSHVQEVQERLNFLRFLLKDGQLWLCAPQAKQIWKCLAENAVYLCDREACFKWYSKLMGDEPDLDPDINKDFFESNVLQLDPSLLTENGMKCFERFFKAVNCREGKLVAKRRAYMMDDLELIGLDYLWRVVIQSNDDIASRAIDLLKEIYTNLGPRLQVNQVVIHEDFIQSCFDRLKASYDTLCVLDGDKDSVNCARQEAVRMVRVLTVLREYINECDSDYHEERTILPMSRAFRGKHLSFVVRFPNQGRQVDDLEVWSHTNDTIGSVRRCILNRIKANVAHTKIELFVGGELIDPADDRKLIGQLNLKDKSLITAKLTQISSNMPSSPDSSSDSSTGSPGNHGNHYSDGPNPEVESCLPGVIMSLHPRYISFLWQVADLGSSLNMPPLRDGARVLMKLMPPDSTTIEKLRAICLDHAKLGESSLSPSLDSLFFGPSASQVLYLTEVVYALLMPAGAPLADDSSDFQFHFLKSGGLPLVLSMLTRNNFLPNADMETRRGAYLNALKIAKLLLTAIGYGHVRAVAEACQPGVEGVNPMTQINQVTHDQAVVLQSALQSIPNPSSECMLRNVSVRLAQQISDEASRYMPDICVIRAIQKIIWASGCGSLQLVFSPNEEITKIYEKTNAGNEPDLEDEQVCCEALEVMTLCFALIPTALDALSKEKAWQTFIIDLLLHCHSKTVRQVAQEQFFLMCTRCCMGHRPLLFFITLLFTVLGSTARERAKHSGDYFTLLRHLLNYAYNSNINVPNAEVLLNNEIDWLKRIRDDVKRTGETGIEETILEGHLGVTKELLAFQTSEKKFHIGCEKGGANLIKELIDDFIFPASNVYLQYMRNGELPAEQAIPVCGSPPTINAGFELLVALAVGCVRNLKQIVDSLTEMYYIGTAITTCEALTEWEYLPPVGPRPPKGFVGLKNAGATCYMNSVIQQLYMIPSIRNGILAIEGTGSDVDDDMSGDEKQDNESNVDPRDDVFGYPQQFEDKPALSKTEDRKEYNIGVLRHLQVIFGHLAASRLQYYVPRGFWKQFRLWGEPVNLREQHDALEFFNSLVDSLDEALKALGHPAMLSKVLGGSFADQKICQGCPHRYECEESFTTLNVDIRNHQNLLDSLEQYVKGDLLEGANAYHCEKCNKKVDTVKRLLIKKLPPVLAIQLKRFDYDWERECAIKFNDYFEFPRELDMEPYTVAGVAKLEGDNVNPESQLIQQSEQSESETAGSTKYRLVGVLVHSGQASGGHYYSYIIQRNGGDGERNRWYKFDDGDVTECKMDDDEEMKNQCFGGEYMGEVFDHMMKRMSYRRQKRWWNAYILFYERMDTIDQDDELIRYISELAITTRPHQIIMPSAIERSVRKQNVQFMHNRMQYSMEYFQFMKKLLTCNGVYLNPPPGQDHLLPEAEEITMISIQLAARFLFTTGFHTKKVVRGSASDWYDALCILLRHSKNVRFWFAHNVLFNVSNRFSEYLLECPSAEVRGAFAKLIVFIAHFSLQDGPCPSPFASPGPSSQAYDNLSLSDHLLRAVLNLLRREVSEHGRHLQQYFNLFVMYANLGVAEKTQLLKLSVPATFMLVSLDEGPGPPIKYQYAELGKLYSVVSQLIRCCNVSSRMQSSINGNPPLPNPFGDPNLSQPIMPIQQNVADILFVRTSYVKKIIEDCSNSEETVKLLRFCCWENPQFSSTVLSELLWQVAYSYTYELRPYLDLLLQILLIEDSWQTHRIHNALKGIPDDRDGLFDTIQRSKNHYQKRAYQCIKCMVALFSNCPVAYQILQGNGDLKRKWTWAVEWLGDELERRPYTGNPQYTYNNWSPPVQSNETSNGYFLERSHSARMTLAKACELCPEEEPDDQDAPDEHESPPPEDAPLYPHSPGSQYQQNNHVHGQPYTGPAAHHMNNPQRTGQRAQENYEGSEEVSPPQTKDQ
Chain of UniProt O00487 (O00487 whole entry): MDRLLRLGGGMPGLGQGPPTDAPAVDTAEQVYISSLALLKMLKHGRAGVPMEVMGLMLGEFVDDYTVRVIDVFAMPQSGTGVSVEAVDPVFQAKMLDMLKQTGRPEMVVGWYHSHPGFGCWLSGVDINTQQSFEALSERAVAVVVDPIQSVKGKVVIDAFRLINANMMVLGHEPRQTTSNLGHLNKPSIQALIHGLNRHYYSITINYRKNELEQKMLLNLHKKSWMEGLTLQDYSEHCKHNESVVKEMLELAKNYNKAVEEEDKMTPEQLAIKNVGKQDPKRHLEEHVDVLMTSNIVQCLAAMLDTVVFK
Chain of USP54 (Q70EL1 whole entry): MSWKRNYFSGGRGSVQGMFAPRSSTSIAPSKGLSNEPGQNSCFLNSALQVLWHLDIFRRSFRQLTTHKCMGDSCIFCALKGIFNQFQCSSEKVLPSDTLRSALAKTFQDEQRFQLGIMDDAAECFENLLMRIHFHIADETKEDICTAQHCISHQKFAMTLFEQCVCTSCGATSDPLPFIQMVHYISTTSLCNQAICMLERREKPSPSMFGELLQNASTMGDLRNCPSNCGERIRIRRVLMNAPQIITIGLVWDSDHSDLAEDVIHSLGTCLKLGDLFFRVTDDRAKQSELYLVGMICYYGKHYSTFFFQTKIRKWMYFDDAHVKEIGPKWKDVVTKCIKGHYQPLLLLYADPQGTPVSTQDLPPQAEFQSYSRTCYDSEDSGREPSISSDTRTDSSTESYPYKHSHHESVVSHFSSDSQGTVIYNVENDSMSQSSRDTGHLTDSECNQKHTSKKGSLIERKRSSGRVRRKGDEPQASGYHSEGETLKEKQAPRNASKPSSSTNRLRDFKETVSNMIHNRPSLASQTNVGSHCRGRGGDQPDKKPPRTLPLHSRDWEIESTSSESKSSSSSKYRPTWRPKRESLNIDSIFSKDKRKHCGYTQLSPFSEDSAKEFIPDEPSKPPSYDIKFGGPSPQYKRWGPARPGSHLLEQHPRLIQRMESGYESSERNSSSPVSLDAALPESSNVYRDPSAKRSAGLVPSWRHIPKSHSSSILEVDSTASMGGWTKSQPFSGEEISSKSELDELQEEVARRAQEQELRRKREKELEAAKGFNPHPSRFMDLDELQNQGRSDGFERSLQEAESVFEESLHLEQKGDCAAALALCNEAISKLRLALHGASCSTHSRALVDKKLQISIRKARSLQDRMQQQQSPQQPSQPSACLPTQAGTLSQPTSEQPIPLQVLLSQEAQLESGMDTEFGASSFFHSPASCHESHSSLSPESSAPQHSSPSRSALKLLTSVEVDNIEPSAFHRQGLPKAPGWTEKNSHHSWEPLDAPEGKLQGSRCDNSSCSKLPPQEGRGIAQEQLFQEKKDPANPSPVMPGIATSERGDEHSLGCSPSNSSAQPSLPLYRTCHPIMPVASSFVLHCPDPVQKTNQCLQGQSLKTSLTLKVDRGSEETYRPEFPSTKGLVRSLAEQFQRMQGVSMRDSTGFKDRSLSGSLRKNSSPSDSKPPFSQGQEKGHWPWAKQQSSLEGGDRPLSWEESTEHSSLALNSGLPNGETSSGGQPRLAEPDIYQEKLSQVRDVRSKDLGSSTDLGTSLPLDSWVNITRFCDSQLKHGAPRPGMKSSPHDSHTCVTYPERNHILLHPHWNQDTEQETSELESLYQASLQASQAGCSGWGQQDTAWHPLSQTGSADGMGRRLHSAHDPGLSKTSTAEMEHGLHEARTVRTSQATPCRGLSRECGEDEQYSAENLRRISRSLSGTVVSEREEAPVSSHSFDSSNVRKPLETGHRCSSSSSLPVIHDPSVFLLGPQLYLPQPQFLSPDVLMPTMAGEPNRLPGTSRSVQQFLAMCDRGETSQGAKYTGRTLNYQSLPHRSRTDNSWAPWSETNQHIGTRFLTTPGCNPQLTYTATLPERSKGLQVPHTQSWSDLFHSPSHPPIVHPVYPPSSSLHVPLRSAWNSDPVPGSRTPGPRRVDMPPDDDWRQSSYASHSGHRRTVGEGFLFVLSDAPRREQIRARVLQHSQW
Chain of USP46 (P62068 whole entry): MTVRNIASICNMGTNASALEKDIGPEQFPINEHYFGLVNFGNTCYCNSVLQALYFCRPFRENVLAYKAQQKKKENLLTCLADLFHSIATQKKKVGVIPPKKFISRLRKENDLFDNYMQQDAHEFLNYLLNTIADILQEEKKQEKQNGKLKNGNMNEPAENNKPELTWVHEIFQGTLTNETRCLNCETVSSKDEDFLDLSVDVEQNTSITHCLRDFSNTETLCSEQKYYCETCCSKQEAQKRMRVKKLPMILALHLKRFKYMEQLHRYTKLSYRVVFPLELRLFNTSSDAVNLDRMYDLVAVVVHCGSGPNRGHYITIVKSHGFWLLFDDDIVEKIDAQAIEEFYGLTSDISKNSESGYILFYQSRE

O=C(CCl)N(C1=CCCCC1)C1CC1
inactive: USP42 0.331 | USP46 -0.1 | USP47 -0.571 | USP48 -0.64 | USP5 0.124 | USP54 0.551 | USP7 -0.612 | USP8 -0.00831 | USP9X -0.0905 | UniProt O00487 -0.232

O=C(CCl)NCc1ccc(N2CCOCC2)c(F)c1
inactive: USP42 0.396 | USP46 0.00295 | USP47 0.00631 | USP48 0.132 | USP5 0.372 | USP54 0.657 | USP7 -0.046 | USP8 0.129 | USP9X -0.078 | UniProt O00487 0.0665

Cc1cccc(NC(=O)CCl)c1C
inactive: USP42 0.0545 | USP46 -0.22 | USP47 -0.266 | USP48 -0.0682 | USP5 -0.738 | USP54 -0.507 | USP7 -0.293 | USP8 -0.346 | USP9X -0.185 | UniProt O00487 -0.182
